Shown are actives, neighbours in structure and some others; about 2.9% of the full set was active somewhere.
PAFAH2 inh: PAFAH2 enzyme inhibitors, primary screen, biochemical, fluorescence polarization, human. Platelet-activating factor acetylhydrolase 2, cytoplasmic (Homo sapiens), Q99487. recombinant PAFAH2, FP-rhodamine activity probe. inhibition, % at 3.39 µM. 0.99% of 340,000 active. AID 492956, 2010;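 active means inhibition above the mean over all tested compounds plus 3 SD, cut at about 30% in these data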;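 further: inhibitors block probe labeling of enzyme so polarization drops; 0% = enzyme with DMSO and 100% = wells lacking PAFAH2 protein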
PME-1 inh: PME-1 inhibitors via competitive probe labeling, primary screen, biochemical, fluorescence polarization, FP-Rh probe, HTS. recombinant PME-1. inhibition, % at 5.9 µM. 0.53% of 320,000 active;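 active means inhibition above the campaign mean of all compounds plus 3 SD, cut at about 26% in these data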;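 further: competitive labeling of PME-1 active site by serine hydrolase directed probe; 0% = PME-1 with DMSO and 100% = wells lacking PME-1 enzyme; inhibitors block probe labeling so polarization falls and inhibition rises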
PAFAH1B2 FP inh: PAFAH1B2 enzyme inhibitors, primary screen, biochemical, fluorescence polarization, human; Platelet-activating factor acetylhydrolase IB subunit alpha2 (Homo sapiens), P68402; recombinant PAFAH1B2, FP-rhodamine activity probe; inhibition, % at 3.39 µM; 1.2% of 340,000 active;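 active means inhibition above the mean of all tested compounds plus 3 SD, cut at about 24% in these data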;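 further: 0% = enzyme with DMSO and 100% = wells lacking PAFAH1B2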
Target sequence (P68402 whole entry, looked up): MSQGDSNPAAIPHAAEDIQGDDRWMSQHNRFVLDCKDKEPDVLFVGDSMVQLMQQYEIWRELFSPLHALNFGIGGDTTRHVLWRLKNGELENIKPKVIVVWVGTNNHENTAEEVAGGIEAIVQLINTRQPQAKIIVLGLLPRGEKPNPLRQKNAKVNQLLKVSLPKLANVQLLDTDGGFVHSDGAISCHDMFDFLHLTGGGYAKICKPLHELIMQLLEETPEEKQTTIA
pPAFAH FP inh: pPAFAH enzyme inhibitors, primary screen, biochemical, fluorescence polarization, human. Platelet-activating factor acetylhydrolase (Homo sapiens), Q13093. recombinant pPAFAH, FP-rhodamine probe fluorescence polarization. inhibition, % at 3.39 µM. 1.5% of 330,000 active;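 active means inhibition above the mean inhibition across the screen plus 3 SD, cut at about 25% in these data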;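 further: inhibitors block binding of the rhodamine activity-based probe so polarization drops; 0% = enzyme with DMSO and 100% = wells lacking pPAFAH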
Fam108B counter: mouse Fam108B serine hydrolase inhibitors, primary screen, counter-screen for RBBP9 inhibitor project, biochemical, fluorescence polarization. 0.33% of 300,000 active. inhibition, % at 9.51 µM. recombinant Fam108B, FP-Rh probe fluorescence polarization;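 active means inhibition above the screen mean inhibition plus 3 SD, computed separately per campaign, cut at about 18% in these data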;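 further: inhibitors lower polarization as less probe binds the enzyme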
PAFAH1B3 FP inh: PAFAH1B3 enzyme inhibitors, primary screen, biochemical, fluorescence polarization, human | Platelet-activating factor acetylhydrolase IB subunit alpha1 (Homo sapiens), Q15102 | recombinant PAFAH1B3, FP-rhodamine probe | inhibition, % at 3.39 µM | 0.28% of 340,000 active | AID 492972, 2010;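 active means inhibition above the screen-wide average of all tested compounds plus 3 SD, cut at about 25% in these data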;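 further: 0% = enzyme with DMSO only and 100% = wells lacking PAFAH1B3 protein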
Target sequence (Q15102 whole entry, looked up): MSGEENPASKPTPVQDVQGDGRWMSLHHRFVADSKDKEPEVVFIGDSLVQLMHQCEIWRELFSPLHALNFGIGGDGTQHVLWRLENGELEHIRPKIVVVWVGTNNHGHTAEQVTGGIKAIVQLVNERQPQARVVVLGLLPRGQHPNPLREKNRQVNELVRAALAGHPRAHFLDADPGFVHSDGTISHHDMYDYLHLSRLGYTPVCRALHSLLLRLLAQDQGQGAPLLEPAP
PAFAH2 confirm: PAFAH2 enzyme inhibitors, confirmation, biochemical, fluorescence polarization, human | shares compounds with PAFAH2 inh | recombinant PAFAH2, FP-rhodamine activity probe | inhibition, % at 3.39 µM | 65% of 2,300 active | AID 493030, 2011;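 active means mean inhibition over three repeats above a set limit taken from the earlier primary screen, cut at about 30% in these data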;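 further: inhibitor blocks binding of rhodamine activity probe so polarization falls; 0% = enzyme with DMSO and 100% = wells lacking PAFAH2 protein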
PAFAH1B3 confirm: PAFAH1B3 enzyme inhibitors, confirmation, biochemical, fluorescence polarization, human | shares compounds with PAFAH1B3 FP inh | AID 493032, 2011 | 30% of 390 active | recombinant PAFAH1B3, FP-Rh activity-based probe | inhibition, % at 3.39 µM;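 active means average inhibition over triplicate runs above the hit cutoff set in the earlier primary screen, cut at about 25% in these data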;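 further: 0% = enzyme with DMSO and 100% = wells lacking PAFAH1B3 protein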
* marks the source's active call; other numbers are inactive results; · = no result given.

SMILES	PAFAH2 inh	PME-1 inh	PAFAH1B2 FP inh	pPAFAH FP inh	Fam108B counter	PAFAH1B3 FP inh	PAFAH2 confirm	others
CC(C)[C@H]1C(=O)N2CCC[C@H]2[C@]2(O)O[C@](NC(=O)[C@@H]3C=C4c5cccc6[nH]cc(c56)C[C@H]4N(C)C3)(C(C)C)C(=O)N12	-1	9	6	21	17	31*	·	PAFAH1B3 confirm=9
Cc1cc(C)cc(N2C(=O)NC(=O)/C(=C\c3cccn3-c3ccccc3)C2=O)c1	46*	-5	18	5	0	-5	34*
Cc1cccc(CN2CCN(CC(=O)N3CCC4(CC3)OCCO4)C2=O)c1	-3	3	4	6	-3	8	·
COc1ccc(-n2c(-c3ccc(C)cc3)nc3ccccc3c2=O)cc1	1	0	5	4	6	3	·
CSc1ccc(C(c2c(O)c3ccccc3oc2=O)c2c(C)n(C)n(-c3ccccc3)c2=O)cc1 (stereo not given)	40*	4	3	6	3	11	27
Cc1ccc(/C=C2\C(=O)NC(=O)N(CC3CCCO3)C2=O)s1 (stereo not given)	33*	-1	5	0	-6	2	8
O=C(COC(=O)c1ccc(O)cc1)Nc1ccc(Cl)cc1C(=O)c1ccccc1	63*	-12	2	5	-5	1	61*
COC(=O)C1=C(c2ccc(OC(F)(F)F)cc2)C[C@@H]2CC[C@H]1N2C(=O)NCCNC(C)=O	6	4	1	-1	·	-8	·
CCCCn1c(NS(=O)(=O)c2ccc(C)cc2)c(C(=O)OCC)c2nc3ccccc3nc21	7	5	6	11	3	40*	·	PAFAH1B3 confirm=7
O=C1NC(=S)N(c2ccccc2)C(=O)/C1=C/c1ccco1	30*	-28	2	24	-5	6	59*
CC(C)OC(=O)c1c(N)n(CC2CCCO2)c2nc3ccccc3nc12 (stereo not given)	-3	-3	-2	2	-1	-3	·
CCN1CCC(O)(c2ccccc2)C(C(=O)c2ccccc2)C1 (stereo not given)	4	1	-1	0	8	10	·
Cc1ccc(-n2c(O)c(/C=N/c3ncc(Br)cc3Br)c(=O)[nH]c2=O)cc1	-21	1	-4	-1	0	-11	·
CCCCN1C(=O)C(C2c3ccccc3C(=O)N2Cc2ccccc2)C(=O)NC1=S (stereo not given)	16	-1	21	2	-5	8	·
CC(=O)Nc1ccc(C(=O)OCC(=O)Nc2ccc(Cl)cc2C(=O)c2ccccc2)cc1	69*	-19	-9	-8	-11	-7	73*
CN(C)c1ccc(/C=C2/C(=O)NC(=O)N(Cc3ccco3)C2=O)cc1	9	-10	0	9	4	10	·
CN(C)[C@@H]1C(=O)C(C(N)=O)=C(O)[C@@]2(O)C(=O)C3=C(O)c4c(O)cccc4[C@@](C)(O)C3C[C@@H]12 (stereo not given in full)	21	-4	16	32*	5	30*	·	PAFAH1B3 confirm=13
Fc1ccccc1CNCCc1ccc2c(c1)OCO2	-17	1	0	5	-2	1	·
Cc1cc(C)[n+](C2C3CC4CC(C3)CC2C4)o1 (stereo not given)	-3	3	4	-4	0	11	·
CCCNC(=O)N1[C@H]2CC[C@@H]1C(C(=O)OC)=C(c1cccc(Cl)c1)C2	0	-4	-1	1	·	3	·
Cc1oc(-c2ccc(F)cc2F)nc1CN1C[C@@H]2C[C@@H](C1)c1cccc(=O)n1C2	-4	7	0	5	-4	-3	·
CN1C(=O)C(=Cc2ccc(SC3CCCCC3)o2)C(=O)N(C)C1=O	30*	3	20	12	0	-2	33*
CC(=O)Nc1cc(C(=O)N2CCC3(CC2)OCCO3)ccc1S(=O)(=O)c1ccc(C)cc1	8	2	-3	4	3	9	·
CCCNC(=O)c1c(N)n(CC2CCCO2)c2nc3ccccc3nc12 (stereo not given)	-1	12	8	14	3	27*	·	PAFAH1B3 confirm=12
O=C1NC(=O)N(CCC2=CCCCC2)C(=O)/C1=C\c1cccs1	55*	-11	9	4	1	6	46*
